Pf Dd2 growth: inhibitors of Plasmodium falciparum Dd2 growth | AID 1347417 | P. falciparum Dd2 growth, SYBR Green, 72 h | hit rate 4.3% among 120,000 | Potency, µM (top dose mostly 28.9 µM), inactives show at the highest dose activity, negative = inhibition, hits mostly inhibitors; active = well fitted inhibition curve with a large enough effect;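 note: plate controls were DMSO vehicle for no effect and reference drug for full effect; nearly all actives have a fitted effect of over 65% in size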
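Infected erythrocytes (Dd2, 0.3% parasitemia, 2.5% hematocrit final) are added to compound in RPMI-1640/Albumax II medium, grown 72 h at 37C in low oxygen, then lysed with saponin/Triton-X containing SYBR Green and read by fluorescence.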
Starred values were filed as active, the others as inactive; i = inactive; [ ] = dose if it differs, or a comment. This excerpt belongs to a sample that is enriched for hits. Potency is the fitted concentration of half-maximal effect.

SMILES	Pf Dd2 growth
O=C(Cn1ccn2nc(-c3ccc(F)cc3)c(CO)c2c1=O)N1CCN(c2ccccc2F)CC1	i
Cn1cc(CC(=O)N2CCCc3ncc(C(=O)Nc4cccc(F)c4)cc32)c2ccccc21	i
CN1CCN(C(CNC(=O)C(=O)Nc2ccc(F)cc2)c2cccnc2)CC1 (stereo not given)	-8%
CCN1C(=O)CCN(C(=O)Cc2cccc(F)c2)CC12CCOCC2	5%
O=C(c1nnc(CN2CCN(c3ccccn3)CC2)n1-c1ccccc1)N1CCC[C@@H]1c1cccc(F)c1	i
C#C[C@H]1CN2CC[C@H]1C[C@@H]2CNC(=O)Nc1cccc(SC)c1	i
CCOC(=O)N1CCN(C2CCCN(Cc3cc(C)ccc3-n3cccn3)C2)CC1 (stereo not given)	10µM*
COc1ccccc1N1CCN(CC(O)COc2ccc(Cl)c(C)c2)CC1 (stereo not given)	56%
O=C(CCC1CCCC1)N1CC2CC(C1)[C@H]1CCCC(=O)N1C2 (stereo not given in full)	14%
CC(C)NC(=O)C1c2ccccc2C(=O)N(C2CCCC2)C12CCCC2 (stereo not given)	11%
CC(C)NC(=O)C[C@@H]1O[C@H](CNC(=O)NC(C)C)[C@@H](O)[C@H]1O	24%[44.1 µM]
Cc1cn2nc(C(=O)Nc3ccc(Cl)cc3C)cc2c(N(C)Cc2ccccc2)n1	10µM*
O=C1CC(c2noc(-c3cc(F)ccc3F)n2)CN1c1ccc(F)cc1 (stereo not given)	4%
CCOC(=O)c1cccc(NC(=O)N2CC[C@@H](CC(=O)N3CCOCC3)[C@@H](CC)C2)c1	-11%[44.1 µM]
O=C(Nc1nccs1)c1ccc2c(c1)OCCN(C1CCC1)C2	7.9µM*
O=C1CC(c2ccccc2)N(C(=O)C2CC2)CCCN(C(=O)c2c[nH]c3ccccc23)CCN1 (stereo not given)	i
COC[C@@H]1CN(C(=O)c2ccc3ncccc3c2)C[C@H]1c1ccccn1	-6%
O=C(N1CCC2(CC1)[C@H](O)C[C@@H]2OCCO)C1(c2ccccc2)CCCC1	-19%
COc1ccc(-c2cc3ccc(O)c(CN4CCCC4)c3oc2=O)cc1OC	4µM*
COc1ccc(C2(C(=O)N3CCC(F)CC3)CCOCC2)cc1	13%
O=C(NCC1CN(C(=O)Cc2ccc(OC(F)(F)F)cc2)CC12CN(c1ccccc1)C2)Nc1ccccc1 (stereo not given)	i
CCCN1C(=O)C(CC(=O)N2CCCCCC2)Sc2ncccc21 (stereo not given)	-7%
Cc1ccc(-c2cnc([C@@H]3COCCN3Cc3cn(C)c4ccccc34)[nH]2)cc1	i
CCOc1cccc(CNc2ccc(O)cc2)c1OCc1ccccc1Cl	i[5.79 µM]
CCCn1c2ccccc2c2cnn(CC(=O)NCCN(CC)CC)c(=O)c21	i
SMILES	Pf Dd2 growth
O=C(NCc1ccccc1)N1CCC(Cc2nc(-c3ccccc3)n[nH]2)C1 (stereo not given)	-11%
CC(=O)N1CCC(C2CCN(C(=O)C3CNC3)C2)CC1 (stereo not given)	4%
COCCN1C(=O)c2ccccc2C(C(=O)NCCc2c[nH]c3ccccc23)C12CCCC2 (stereo not given)	-4%
Cn1cccc1CNC(=O)Cn1nc2c(cc1=O)CCCC2	10%
Cc1cc(OCCN2CCOCC2)c(C)c2c1CC[C@@H]([C@H](C)C(=O)N1CCCCC1)C2	11µM*
Cc1nnc2n1CCC(NC(=O)Cc1cccs1)CC2 (stereo not given)	50%
COCc1cc(C)nc2sc3c(c12)NC(c1ccc(O)c(OC)c1)N(c1ccccc1)C3=O (stereo not given)	-9%
Cc1cccc(C(=O)Nc2ccc3ncnc(N4CCCCC4)c3c2)c1	i
CCCOc1cc(C)c2c(c1C)C[C@H](C(C)C(=O)NCc1ccc(OC)cc1)CC2 (stereo not given in full)	10µM*
CCOc1ccc(-c2nc(SCC(=O)Nc3ccc4c(c3)OCCO4)c(-c3ccc(F)cc3)[nH]2)cc1	-19%
Cc1cccc(C(=O)N2CCCCCNC(=O)[C@H]3C[C@H](C(=O)N4CCc5ccccc5C4)C[C@H]32)c1	8.9µM*
O=C(CSc1nc(-c2cccc(F)c2)[nH]c1-c1ccccc1)Nc1ccc2c(c1)OCCO2	11µM*
CC(C)n1cc(CN2CCC(CO)(Cc3ccccc3Cl)CC2)cn1	-11%
Cc1cccc(C(=O)NCC2CCCCC(=O)N2)c1 (stereo not given)	15%
COc1cc(Cl)ccc1C(=O)N1CCC(Oc2ccc(C(=O)N(C)C)cn2)CC1	-13%
OCCC1CN(Cc2cc3c(cc2Cl)OCO3)CCN1Cc1ccccc1F (stereo not given)	i
COc1ccc(C(=O)N2CCc3nc(C)nc(-c4ccc(Cl)cc4)c3CC2)cc1	i
COc1ccccc1CNC(=O)c1ccc2c(c1)N(Cc1ccc(C)cc1)CCS2	10µM*
COc1ccccc1Nc1sc(C(=O)c2ccc(C)cc2C)c(N)c1S(=O)(=O)c1ccccc1	-15%
Cc1ccccc1C(=O)N1CC(C(=O)N(C)C)C2(CCOCC2)C1 (stereo not given)	27%

Assay outcomes from PubChem.
